Many of the other results were omitted from the sample, so hits are more common in it than they were.
Tg IFNy HTS – blocks Toxoplasma gondii growth in the presence of IFN-gamma; Toxoplasma gondii growth in IFN-gamma-treated host cells; hits give low values; activity change, negative = inhibition, % (test concentration not listed); 69,000 tested, 3.8% active; AID 1259416; in the data active = activity change below about -70%, passing the limit was not always enough;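 also: host cells are HeLa cells infected with Toxoplasma gondii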
Starred values were filed as active, the others as inactive; ! = repeats disagree.

SMILES | Tg IFNy HTS
Cc1noc(C)c1S(=O)(=O)Nc1ccc2c(c1)CC(=O)N([C@@H](C)CO)C[C@H](C)[C@@H](CN(C)Cc1ccc(Oc3ccccc3)cc1)O2 | -55
COCCN1C(=O)CCc2cc(NC(=O)Cc3cccc(F)c3)ccc21 | 19
CC(C)N(C)Cc1noc2c1CN(Cc1nccn1C)CC2 | 4
CCN1C(=O)N(Cc2cccc(OC)c2)C(=O)C12CCN(Cc1ccc(N3CCCC3)cc1)CC2 | -14
CC(C)C1CN(C(=O)c2ccccc2F)CCC(=O)N1Cc1ccc(F)cc1 (configuration not stated) | 0
Cc1nn(C)c(C)c1CCC(=O)N1CCC(Oc2ncccn2)CC1 | -52
S=c1nc[nH]c2nc[nH]c12 | -71*
Cc1ccc(CN2CCc3nc(NC(C)C)nc(C)c3C2)s1 | -6
Cc1ccc(NC(=O)c2c(O)c3cccnc3[nH]c2=O)cc1 | 59
COc1nn(CC(=O)NCCCc2ccc(Cl)cc2)c(=O)c2ccccc12 | -32
COc1ccc(S(=O)(=O)Nc2cncc(C(=O)NCc3ccccc3)c2)cc1 | 2
CSc1ccc(C2c3[nH]c4ccccc4c3CCN2C(=O)c2cccc(N(C)C)c2)cc1 (configuration not stated) | 40
Cc1cc(C)n(Cc2nc(-c3ccc(NC(=O)c4ccccc4F)cc3)oc2C)n1 | -41
COCCN1C(=O)CCc2cc(NS(=O)(=O)c3cccc(OC)c3)ccc21 | 1
Cc1cc(C)cc(-n2ccnc2-c2cnc(N(C)C)nc2)c1 | 12
CC(C)NC(=O)Cn1c(=O)cc(-c2nc(C3CC3)no2)c2ccccc21 | -31
CCOc1ccc2[nH]c(=O)c(CN3CCCN(C(=O)C4CC4)CC3)cc2c1 | -83*
Nc1ncc(CN2CCC(CNC(=O)Nc3ccc(F)cc3)C2)cn1 (configuration not stated) | -1
O=C(CN1C(=O)CCc2cc(S(=O)(=O)N3CCCCC3)ccc21)Nc1ccccc1 | -22
N#Cc1ccc(-c2ccc([C@@H]3[C@@H]4CN(S(=O)(=O)Cc5ccccc5)C[C@H]3N4)cc2)cc1 | -71*
O=C(c1nc(Nc2ccc(Cl)cc2)c2ccccc2n1)N1CCCc2ccccc21 | 44
CCOc1ccc(-c2nc3c(s2)CN(S(=O)(=O)c2ccc(C(C)C)cc2)CC3)cc1 | -7
Cc1cccc(CNC2=NCCNC23CCN(S(=O)(=O)c2cccs2)CC3)c1 | 10
Cc1cccc(N2CCN(C(=O)CCC3Nc4c5ccccc5nc(=S)n4C3=O)CC2C)c1 (configuration not stated) | 7
Cc1sc2ncn(CCC(=O)NCCn3nnn(-c4cccs4)c3=O)c(=O)c2c1C | -5
SMILES | Tg IFNy HTS
CNc1cc(-c2ccccc2OCCn2ccnc2)c2cc[nH]c2n1 | 4
COC(=O)c1c(NCCO)c2cccc(Cl)c2[nH]c1=O | 3
CN(C)[C@@H]1C[C@@H](CO)N(C(=O)c2cccc3c(=O)c4ccccc4[nH]c23)C1 | 0
Cc1nc(S(=O)(=O)Nc2ccc(S(=O)(=O)N3CCOCC3)cc2)cn1C | -44
COc1ccccc1NC(=O)c1c(O)c2ccccc2n(-c2ccccc2)c1=O | 140
CCN1c2cc(C)ccc2-n2cccc2C12CCN(C(=O)NC(C)C(=O)OC)CC2 (configuration not stated) | 63
COc1cc(C(=O)Oc2cc(C)cc(C)c2)cc(OC)c1OC | -2
C#CCOC(=O)Nc1cnc(OCC)c(C(F)(F)F)c1 | -75*
COc1ccc(-c2cc3c(=O)n(Cc4nc(-c5ccc(OC(C)C)cc5)oc4C)ccn3n2)cc1OC | -92*
Cc1ccc(NC(=O)c2snc3c(=O)[nH]cnc23)cc1 | -111*
COC(=O)[C@@]12OC[C@]34[C@H]([C@@H](O)[C@@H]1O)[C@@]1(C)CC(=O)C(=O)C(C)[C@@H]1C[C@H]3OC(=O)[C@H](OC(=O)/C=C(\C)C(C)C)[C@@H]24 (some centres not stated) | -89*
Cc1nnc(-c2ccccc2-c2cccc3ccnn23)s1 | -41
Cc1occc1C(=O)N1Cc2nnn(C)c2C(COCCN(C)C)C1 (configuration not stated) | 4
CCc1ccc(Nc2nc(C(=O)NCc3ccccc3)nc3ccccc23)cc1 | -28
Fc1ccc(N2CCC3(CC2)CC(c2cccnc2)CO3)cc1 (configuration not stated) | -82*
Cc1cc(C)n(Cc2ccc(C(=O)N(C)C(C)c3ccon3)cc2)n1 (configuration not stated) | 5
Cc1cc(-c2cc(NC3CCNCC3)nc3[nH]ccc23)c(=O)[nH]c1C | -85*
Nc1ccccc1Nc1nc2ccccc2[nH]1 | -17
Cc1cnn(Cc2nc(-c3ccc(NC(=O)CC4CCCC4)cc3)oc2C)c1 | -15
Cc1ccc(S(=O)(=O)N(C)c2cncc(C(=O)NCCCN3CCOCC3)c2)cc1 | 19
CC(C)(C)c1nc(CN2CCC(O)(CO)CC2)no1 | -5
CCOC(=O)c1cccc(P(C)(C)=O)c1 | 14
Cc1nc(CN2C[C@@H]3CN(Cc4nccn4C)C[C@H]3C2=O)cs1 | -33
CCn1c(=O)c2ccccc2n(CC(=O)c2ccc(Cl)cc2)c1=O | -49
CC1CCN(S(=O)(=O)c2ccc3c(ccc(=O)n3CC(=O)NC3CCCC3)c2)CC1 | -54
SMILES | Tg IFNy HTS
Nc1nc(N)nc(-c2ccc(Oc3ccccc3N)cc2)n1 | -31
Cc1ccc(O)c(CN(Cc2cccnc2)Cc2ccc3c(c2)OCO3)n1 | -25
COc1ccc(-c2nc(Cn3nnc(C(=O)Nc4cc(Cl)ccc4C)c3C)c(C)o2)c(OC)c1 | 115
N#Cc1ccc(-c2ccc([C@@H]3[C@@H]4CN(Cc5cocn5)C[C@H]3N4)cc2)cc1 | -46
COCCN1C(=O)CC[C@H]2[C@H]1CCN2C(=O)c1cccc(C)n1 | -6
CCc1[nH]nc(N)c1-c1ccc(Cl)cc1 | 1
CCOC(=O)c1[nH]c(C)c(C(=O)OCC)c1C | 146
Cc1ccc(-c2cc(O)c3c(c2)CN(C(=O)c2cccc(F)c2)CCO3)s1 | -70*
O=C(c1nc(-c2cccc(F)c2)n2c1CCCCC2)N1CCN(c2ccccc2)CC1 | -12
Cc1cc2c(cc3c(=O)n(CCC#N)nc(C)n32)s1 | -91*
CCN(CC)C(=O)c1ccc(/C=C/c2ccccc2)o1 | -5
CCS(=O)(=O)N1CCc2cc(C(=O)N3CCCC3)c(NC(C)C)nc2CC1 | -1
Cc1cc(C)cc(CNCC2COCc3c(C)nnn3C2)c1 (configuration not stated) | 11
COc1cc(C(=O)N(C)CCOc2ccccc2OC)c2ccccc2n1 | -93*
O=C(c1cccc(F)c1)N1CCc2c([nH]c3ccccc23)C1c1ccc(F)cc1 (configuration not stated) | 141
CCOC(=O)c1sc2sc(-c3ccn[nH]3)c(C)c2c1C | -110*
CC(C)c1ccc(NC(=O)CN2C(=O)CCc3cc(S(=O)(=O)N4CCOCC4)ccc32)cc1 | -18
O=C(CS(=O)(=O)Cc1ccccc1)NCc1ccc2c(c1)OCO2 | -3
COC[C@H]1CN(CC2CC2)C[C@@]12CCN(CCc1ccccc1)C2 | -56
